Bioassay records as filed in PubChem BioAssay.
ROC1-CUL1 inh – inhibitors of human ROC1-CUL1 ubiquitin ligase activity; inhibition, % at 10 µM; 0.6% of 140,000 active; in vitro K48 di-Ub FRET, acceptor:donor ratio, 45 min; P62877+Q13616; in the data active = inhibition above about 25%
* hit, by the source's call. This is one part of a sample in which hits are shown more often than they occur.

SMILES	ROC1-CUL1 inh
Cc1cnc(CNCC2(O)CCCN(Cc3cccc(F)c3F)C2=O)cn1 (configuration not stated)	6
O=C1NN(c2ccc(Cl)cc2)C(=O)/C1=C/c1ccc2c(c1)OCO2	8
Cn1cc(C(c2cccs2)c2cn(C)c3ccccc23)c2ccccc21	3
COc1cc(/C=C2/C(=O)NN(c3ccc(C)c(C)c3)C2=O)ccc1OCC(=O)N1CCOCC1	0
COc1cc(/C=C2\C(=O)NN(c3ccc(Cl)c(Cl)c3)C2=O)cc(Br)c1O	7
O=C1Nc2ccc(Br)cc2C1=Cc1nc2ccccc2c(=O)n1Cc1ccccc1	-4
C=CCc1cc(/C=c2/sc3n(c2=O)C(c2ccc(OC)cc2OC)C(C(=O)OCC)=C(C)N=3)cc(OC)c1O (configuration not stated)	-6
Cc1ccn(CC(=O)N2CCC(n3nccc3NC(=O)C3CCCC3)CC2)n1	-2
CC(=O)Oc1ccc(O)c2c1C(=O)C=CC2=O	105*
CCOc1ccc(/C=N\Nc2nc(C)c(C(C)=O)s2)cc1	9
COc1cccc(C(=S)NCS(=O)(=O)c2ccc(C)cc2)c1	-5
CC(=O)Nc1ccc(N2N=C(C)/C(=C/c3ccccc3)C2=O)cc1	41*
c1cc2c(s1)COCc1sccc1-2	45*
Cc1nnc(Sc2ccc([N+](=O)[O-])cn2)s1	6
Cc1ccccc1NC(=O)CSc1nc(C)c2c(n1)CCCC2	1
COc1ccc(NC(=O)N=C2CN(CC(C)C)C(=O)c3ccccc32)c(OC)c1	-7
N=C1S/C(=C\c2ccc(-c3ccccc3C(=O)O)o2)C(=O)N1c1ccc(Cl)cc1Cl	100*
CCOC(=O)C1=C(C)N=c2s/c(=C\c3cc(Br)c(O)c(OC)c3)c(=O)n2C1c1ccc2c(c1)OCO2 (configuration not stated)	53*
O=C(/C=C/c1ccccc1)OC(C(=O)O)c1ccccc1 (configuration not stated)	0
COC1=CC(=Cc2c(N)n3nc(-c4ccccc4Cl)sc3nc2=O)C=CC1=O	60*
COC(=O)C1CCN(C(=O)c2oc3c(C)c(C)ccc3c2C)CC1	-2
CC12CCC(C/C1=N/OC(=O)c1ccc(F)cc1)C2(C)C (configuration not stated)	3
O=c1c2c3c(sc2[nH]c(=S)n1-c1ccc(OC(F)F)cc1)CCC3	3
O=C(Nc1sc2c(c1C(=O)O)CCCCC2)c1ccccc1	2
CCC(Oc1ccccc1OC)C(=O)Nc1ccc(F)cc1 (configuration not stated)	7
SMILES	ROC1-CUL1 inh
COc1cc(/C=C2\C(=O)NN(c3ccccc3)C2=O)cc(Br)c1OCc1ccccc1C	94*
COc1cc(NC(C)=O)c(-c2c(NC(C)=O)cc(OC)c(OC)c2OC)c(OC)c1OC	5
O=C1NC(=S)N(c2ccc(F)cc2)C(=O)/C1=C\c1ccc(N2CCOCC2)o1	-4
CCOc1cc(-c2nc(-c3ccc(Cl)cc3)no2)cc(OCC)c1OCC	10
CCOC(=O)c1cccc(-n2c(C)cc(/C=C3\C(=O)NC(=O)N(c4ccc(C)c(C)c4)C3=O)c2C)c1	1
CC1(C)OC(=O)C(C=NCc2ccccc2)C(=O)O1	-1
O=C(CN1CCN(c2cc(Cl)cc3ncccc23)CC1)c1ccc(O)c(O)c1	84*
O=C(c1coc(COc2cccc3cnccc23)n1)N1CCCC1	1
CCc1c(C(=O)N2CCN(Cc3cccc(F)c3)CC2)csc1C	-3
O=C1NCCN(Cc2ccccc2)C1CC(=O)N1CCC(O)CC1 (configuration not stated)	-5
O=C(NC1(C(F)(F)F)C(=O)N=C2C1C(=O)NC(=O)N2c1ccc(F)cc1)c1cccs1 (configuration not stated)	4
COc1cc(CNc2ccc(N3CCCC3)cc2)cc(Cl)c1OCc1ccc(F)cc1	-12
S=c1nc(-c2ccccc2Cl)n(-c2cccc(Cl)c2)c2c1CCCC2	4
N#Cc1ccccc1CN1C(=O)S/C(=C\c2ccc(-c3ccc(C(=O)O)c(Cl)c3)o2)C1=O	0
COc1ccc(C(=O)Nc2ccc3nsnc3c2)cc1OC	-9
O=C(OCc1ccc(F)cc1F)c1ccc(F)cc1	0
COc1ccc(N2C(=O)CCSC23C(=O)N(CN2CCOCC2)c2ccccc23)cc1 (configuration not stated)	-4
N=CC1Nc2ccccc2C1=O (configuration not stated)	31*
Cc1ccc(C)c(NC(=O)c2cnn(-c3ccccc3)c2-c2ccccc2)c1	-1
COc1cc(C(c2c(C)[nH]n(-c3ccccc3)c2=O)c2c(C)[nH]n(-c3ccccc3)c2=O)ccc1C	-17
O=C(/C=C/c1ccco1)Nc1cccc(NC(=O)c2ccc(Cl)cc2Cl)c1	0
Cn1ccnc1Sc1ccc([N+](=O)[O-])c(Sc2nccn2C)n1	3
COc1cc(CC2=NC(=O)N(CC(=O)Nc3cccc(C)c3)C2=O)cc(Cl)c1O	4
Cc1ccc(N=C2S/C(=C/c3ccccc3OCC(=O)N3CCOCC3)C(=O)N2Cc2ccccc2)cc1	2
COc1ccc(-n2c(-c3ccncc3)n[nH]c2=S)cc1	-7
CCCCN1C(=O)C(=Cc2ccc(OCC)c(OC)c2)C(=O)N(CCCC)C1=S	1
